Experimental data as given in PubChem BioAssay AID1159580 (chemical genetic matrix, 2015).
Where “and” joins values, the source holds several entries; their conditions need not be identical. Identical values can stand only once. About 2,000 (36%) of roughly 5,500 compounds were called active. Another 18% or so got no clear call; they are omitted. Cut-off read from the data, not from the text of the source: active = normalized growth mostly below about 0.91 (no sharp cut-off); inconclusive = no clear call, values can overlap the other calls; inactive = mostly above about 0.92. Some of the results follow.

Test: chemical genetic growth profiling, strain panel (AID 1159580);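 note: tested at 20 µM; growth read once vehicle control cultures reached saturation at 30 °C; 1 = growth at the plate median or of vehicle wells; lower values mean less growth of the strain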
Conditions: S. cerevisiae deletion strains, growth OD

Measured: normalized growth

CCCC(=O)Nc1ccc(OCC(O)CNC(C)C)c(C(C)=O)c1 (stereo unspecified)
inactive: locus YAL013W, strain DEP1, hits give low values 1.02 | locus YAL021C, strain ccr4, hits give low values 1 | locus YAL026C, strain drs2, hits give low values 1.03 | locus YAL030W, strain snc1, hits give low values 1.02 | locus YBL061C, strain skt5, hits give low values 1.02 | locus YBR009C, strain hhf1, hits give low values 1 | locus YBR021W, strain FUR4, hits give low values 1.02 | locus YBR023C, strain chs3, hits give low values 1.02 | locus YBR171W, strain sec66, hits give low values 1.02 | locus YBR229C, strain ROT2, hits give low values 1.01 | locus YBR231C, strain swc5, hits give low values 1.04 | locus YBR279W, strain paf1, hits give low values 1.02 | locus YCL011C, strain gbp2, hits give low values 1.03 | locus YCL016C, strain dcc1, hits give low values 1.03 | locus YCL029C, strain bik1, hits give low values 1.02 | locus YCL069W, strain vba3, hits give low values 1.02 | locus YCR088W, strain abp1, hits give low values 1.01 | locus YDL005C, strain med2, hits give low values 1.01 | locus YDL035C, strain GPR1, hits give low values 1.02 | locus YDL040C, strain nat1, hits give low values 1 | locus YDL074C, strain BRE1, hits give low values 1.05 | locus YDL101C, strain DUN1, hits give low values 1.02 | locus YDL134C, strain PPH21, hits give low values 1.01 | locus YDL185W, strain tfp1, hits give low values 1.02 | locus YDL192W, strain arf1, hits give low values 1.02 | locus YDR001C, strain nth1, hits give low values 1.02 | locus YDR069C, strain doa4, hits give low values 1.01 | locus YDR101C, strain arx1, hits give low values 1.01 | locus YDR137W, strain rgp1, hits give low values 1.01 | locus YDR150W, strain NUM1, hits give low values 1.02 | locus YDR159W, strain sac3, hits give low values 0.984 | locus YDR162C, strain NBP2, hits give low values 1.01 | locus YDR195W, strain ref2 0.999 | locus YDR297W, strain sur2, hits give low values 1.01 | locus YDR318W, strain mcm21, hits give low values 1.02 | locus YDR334W, strain swr1, hits give low values 1.01 | locus YDR335W, strain msn5, hits give low values 1.01 | locus YDR388W, hits give low values 1.01 | locus YDR392W, strain spt3, hits give low values 0.995 | locus YDR502C, strain sam2, hits give low values 1.02 | locus YEL003W, strain gim4, hits give low values 1.02 | locus YEL037C, strain rad23, hits give low values 1.02 | locus YEL061C, strain CIN8 (second series), hits give low values 1.04 | locus YEL061C, strain CIN8, hits give low values 1.01 | locus YER015W, strain faa2, hits give low values 1.01 | locus YER016W, strain bim1, hits give low values 1.03 | locus YER110C, hits give low values 1.02 | locus YER111C, strain swi4, hits give low values 1.01 | locus YER155C, strain BEM2 (second series), hits give low values 0.985 | locus YER155C, strain BEM2, hits give low values 1.02 | locus YER167W, strain BCK2, hits give low values 1.04 | locus YFR010W, strain ubp6, hits give low values 1.01 | locus YGL078C, strain dbp3, hits give low values 1.01 | locus YGL086W, strain mad1, hits give low values 0.996 | locus YGL167C, strain pmr1, hits give low values 1.02 | locus YGL173C, strain kem1, hits give low values 1.02 | locus YGL227W, strain vid30, hits give low values 1.03 | locus YGL240W, strain doc1, hits give low values 0.984 | locus YGL248W, strain PDE1, hits give low values 1.01 | locus YGL253W, strain hxk2, hits give low values 1.01 | locus YGR078C, strain PAC10, hits give low values 1.03 | locus YGR135W, strain pre9, hits give low values 1.02 | locus YGR229C, strain SMI1, hits give low values 1.03 | locus YGR252W, strain gcn5, hits give low values 0.965 | locus YHR013C, strain ard1, hits give low values 1.02 | locus YHR027C, strain rpn1, hits give low values 1.02 | locus YHR030C, strain SLT2, hits give low values 1.01 and 1.04 | locus YHR079C, strain IRE1 (second series), hits give low values 1.02 | locus YHR079C, strain IRE1, hits give low values 1.01 | locus YHR094C, strain hxt1, hits give low values 1.01 | locus YHR129C, strain ARP1, hits give low values 1.01 | locus YHR142W, strain chs7, hits give low values 1.04 | locus YHR200W, strain rpn10, hits give low values 1.02 | locus YIL066C, strain RNR3, hits give low values 1.02 | locus YIL073C, strain SPO22, hits give low values 1.05 | locus YIL125W, strain kgd1, hits give low values 1.01 | locus YIR030C, strain dcg1, hits give low values 1.02 | locus YJL092W, strain hpr5, hits give low values 1.01 | locus YJL095W, strain BCK1 (second series), hits give low values 1.02 | locus YJL095W, strain BCK1, hits give low values 1.03 and 1.01 | locus YJL115W, strain asf1, hits give low values 1.01 | locus YJL129C, strain trk1, hits give low values 1.01 | locus YJL134W, strain LCB3, hits give low values 1.01 | locus YJL154C, strain vps35, hits give low values 1.01 | locus YJL164C, strain tpk1, hits give low values 0.999 | locus YJL166W, strain qcr8, hits give low values 1.01 | locus YJL168C, strain set2, hits give low values 1.02 | locus YJL187C, strain SWE1 (second series), hits give low values 1.02 | locus YJL187C, strain SWE1, hits give low values 1.02 | locus YJR043C, strain POL32, hits give low values 1.05 | locus YJR066W, strain TOR1, hits give low values 0.957
